Test systems include EPHA4; EPHA5; EPHA6; EPHA7; EPHA8; EPHB1; EPHB2; EPHB3; EPHB4; EPHB6.
Common to all, as to details: concentration: 1 μM, replicates: in singlicate; n = 1
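Note: KINOMEscan kinase panel screen.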

As to `Cc1cccc(-c2nc(Nc3ccc4[nH]ncc4c3)c3ccccc3n2)n1` [GW857175], the “%Inh” value came out at 0% in the assay with EPHA4; 0% in the assay with EPHA5; 0% in the assay on EPHA6; 0% with EPHA7; 0% in the assay on EPHA8; 11% in the assay on EPHB1. Also, the “%Inh” value in the assay with EPHB2 came out at 0%; in the assay with EPHB3, 0%; with EPHB4, 0%; with EPHB6, 43%.

As to `Cl.Oc1ccc(-c2nc(-c3ccccc3)[nH]c2-c2ccncc2)cc1` [SB-428218], the “%Inh” value in the assay on EPHA4 is recorded as 30%; in the assay with EPHA5 it was 0%; with EPHA6, 35%; with EPHA7, 0%; in the assay on EPHA8, 4%; in the assay on EPHB1, 0%. Also, the “%Inh” value with EPHB2 was found to be 4%; with EPHB3, 25%; with EPHB4, 45%; in the assay on EPHB6, 25%.

With `COc1cccc(NC(=O)NC2CCN(c3ccnc(Nc4ccc(F)cc4)n3)C2)c1` (stereo not drawn) [GSK1379721], the “%Inh” value is given as 0% with EPHA4; 0% in the assay on EPHA5; 0% with EPHA6; 0% with EPHA7; 3% in the assay with EPHA8; 17% in the assay on EPHB1. In addition, the “%Inh” value in the assay with EPHB2 amounted to 0%; in the assay with EPHB3 it was 0%; with EPHB4, 0%; in the assay on EPHB6, 33%.

On to `C[C@@H]1CCCCN1c1cc(-c2ccc3c(N)n[nH]c3c2)nc(N)n1` [GSK2258759], for which the “%Inh” value with EPHA4 turned out to be 2%; in the assay with EPHA5 it was 0%; in the assay with EPHA6 it was 1%; with EPHA7 it was 0%; in the assay on EPHA8 it was 3%; in the assay with EPHB1, 12%. Besides, the “%Inh” value is listed as 0% in the assay on EPHB2, 7% in the assay on EPHB3, 15% in the assay on EPHB4 and 14% in the assay with EPHB6.

As for `O=C(Nc1n[nH]c2nc(-c3nccs3)c(Br)cc12)C1CC1` [SB-742251], the “%Inh” value with EPHA4 is on record as 24%; in the assay with EPHA5 it was 1%; with EPHA6, 32%; with EPHA7, 18%; in the assay on EPHA8 it was 35%; with EPHB1, 0%. Also, the “%Inh” value amounted to 15% with EPHB2, 29% in the assay with EPHB3, 17% with EPHB4 and 59% in the assay with EPHB6.

Consider `Fc1cc(Cl)ccc1Nc1ccnc2cc(-c3ccc(CN4CCCCC4)o3)ccc12` [GW560116], for which the “%Inh” value with EPHA4 stood at 0%; in the assay on EPHA5, 0%; in the assay with EPHA6, 24%; in the assay on EPHA7, 0%; in the assay with EPHA8 it was 30%; with EPHB1, 12%. For the same molecule, the “%Inh” value in the assay with EPHB2 stood at 10%; in the assay with EPHB3 it was 0%; in the assay on EPHB4, 12%; in the assay on EPHB6, 51%.

Turning to `CC(C)(C)c1ccc(C(=O)Nc2cn3cc(Cl)ccc3n2)cc1`, the “%Inh” value in the assay on EPHA4, in the assay on EPHA5, with EPHA6, with EPHA7, in the assay with EPHA8 and in the assay with EPHB1 was 0% in each case. Besides, the “%Inh” value in the assay with EPHB2 is recorded as 0%; in the assay with EPHB3, 0%; in the assay with EPHB4 it was 0%; in the assay with EPHB6 it was 8%.

Regarding `COc1ccccc1-c1ccc2c(NC(=O)C3CC3)n[nH]c2n1` [SB-711239], the “%Inh” value stood at 13% in the assay with EPHA4; 0% in the assay on EPHA5; 9% with EPHA6; 4% in the assay on EPHA7; 9% in the assay with EPHA8; 0% with EPHB1. The “%Inh” value in the assay with EPHB2 is 11%; in the assay with EPHB3, 15%; with EPHB4 it was 14%; with EPHB6 it was 6%.

As to `Clc1cc(Cl)cc(Nc2ccnc(Nc3cc(Cl)cc(Cl)c3)n2)c1` [GSK175726], the “%Inh” value is reported as 8% in the assay with EPHA4; 0% in the assay with EPHA5; 13% in the assay on EPHA6; 8% in the assay with EPHA7; 17% with EPHA8; 1% in the assay with EPHB1. The “%Inh” value in the assay on EPHB2 is recorded as 19%; in the assay on EPHB3, 10%; in the assay with EPHB4, 28%; in the assay on EPHB6, 19%.

Regarding `Nc1nc(-c2nccs2)c(-c2ccnc3ccccc23)s1` [GW693542], the “%Inh” value in the assay with EPHA4 was found to be 11%; in the assay with EPHA5, 0%; in the assay on EPHA6 it was 8%; in the assay on EPHA7 it was 10%; in the assay with EPHA8, 17%; with EPHB1, 13%. The “%Inh” value was determined as 0% with EPHB2, 10% in the assay with EPHB3, 1% in the assay with EPHB4 and 5% with EPHB6.

Take `CCn1c(-c2ccccn2)nc2cnccc21` [SB-736398]: the “%Inh” value is reported as 23% with EPHA4; 0% with EPHA5; 7% in the assay on EPHA6; 0% with EPHA7; 5% in the assay with EPHA8; 0% in the assay with EPHB1. In addition, the “%Inh” value with EPHB2 is 0%; in the assay on EPHB3, 12%; in the assay on EPHB4 it was 35%; with EPHB6, 0%.

`O=C(O)COc1ncnc2cc(-c3ccc4[nH]ncc4c3)sc12`: the “%Inh” value in the assay on EPHA4 was 0%; with EPHA5, 42%; with EPHA6, 4%; in the assay on EPHA7, 0%; in the assay with EPHA8, 0%; in the assay with EPHB1 it was 0%. Moreover, the “%Inh” value with EPHB2 was 0%; in the assay on EPHB3, 0%; with EPHB4, 7%; with EPHB6, 47%.

As for `O=S(=O)(c1ccc(-c2ccnc3[nH]ccc23)cc1)N1CCCC1` [GSK846226], the “%Inh” value is recorded as 0% in the assay on EPHA4; 0% with EPHA5; 0% in the assay on EPHA6; 3% in the assay on EPHA7; 4% with EPHA8; 3% in the assay with EPHB1. Besides, the “%Inh” value in the assay with EPHB2 is listed as 0%; with EPHB3, 14%; with EPHB4, 4%; in the assay with EPHB6, 9%.

As to `Cc1ccc(NC(=O)Nc2cc(C(C)(C)C)nn2-c2ccccc2)cc1` [GSK1014915], the “%Inh” value in the assay with EPHA4 is reported as 24%; in the assay with EPHA5, 0%; in the assay with EPHA6, 28%; in the assay on EPHA7 it was 9%; in the assay on EPHA8, 25%; in the assay on EPHB1 it was 14%. The “%Inh” value in the assay on EPHB2 is 0%; in the assay with EPHB3, 20%; with EPHB4, 12%; in the assay on EPHB6 it was 19%.

As to `Nc1ncnc2[nH]c(-c3ccccc3)nc12` [AH5015], the “%Inh” value in the assay with EPHA4 is reported as 23%; in the assay on EPHA5, 0%; with EPHA6, 8%; with EPHA7, 29%; in the assay on EPHA8, 25%; with EPHB1, 0%. The “%Inh” value came out at 8% in the assay with EPHB2, 16% with EPHB3, 19% in the assay with EPHB4 and 25% in the assay on EPHB6.

As to `O=c1cc(N2CCOCC2)nc2n(Cc3cccc(Cl)c3Cl)ccn12` [GSK2286295], the “%Inh” value in the assay with EPHA4 amounted to 0%; in the assay with EPHA5 it was 0%; with EPHA6 it was 0%; in the assay on EPHA7, 3%; in the assay on EPHA8 it was 12%; with EPHB1, 13%. For the same molecule, the “%Inh” value in the assay with EPHB2 came out at 0%; with EPHB3, 11%; with EPHB4, 14%; in the assay on EPHB6, 24%.

For the molecule `Cc1cccc(-c2nc(-c3ccc(S(C)(=O)=O)cc3)sc2-c2ccnc(NCCc3ccccc3)c2)c1`, the “%Inh” value in the assay with EPHA4 is given as 0%; with EPHA5, 0%; in the assay on EPHA6, 15%; with EPHA7 it was 0%; with EPHA8, 0%; in the assay with EPHB1, 0%. Further, the “%Inh” value in the assay on EPHB2 turned out to be 10%; with EPHB3, 0%; in the assay on EPHB4, 0%; in the assay on EPHB6 it was 0%.

With `Cc1c(Cn2ccn3c(=O)cc(N4CCOCC4)nc23)cccc1C(F)(F)F` [GSK2289044], the “%Inh” value was 6% in the assay on EPHA4; 0% in the assay with EPHA5; 0% in the assay on EPHA6; 0% in the assay with EPHA7; 0% with EPHA8; 21% with EPHB1. The “%Inh” value in the assay with EPHB2 was 0%; in the assay with EPHB3, 5%; in the assay with EPHB4, 9%; in the assay with EPHB6, 0%.

The values above are taken from publication PMC5540273 (PLoS ONE, 2017).
